The full list was thinned out, with hits kept by preference.
GBA activity: Glucocerebrosidase; purified enzyme, resorufin glucoside fluorescence (screen aimed at inhibitors), 20 min; Potency, µM; actives 1.1% (n = 48,000); AID 360, 2006; in the data active means potency below about 15 µM;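 further: the screen sought inhibitors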
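Normal human glucocerebrosidase (0.2 nM final) was assayed with resorufin β-D-glucopyranoside (30 uM final) in 50mM citric acid/KH2PO4, 10mM sodium taurocholate, 0.01% tween-20, pH 5.9. Compounds were titrated; fluorescence (Ex 548, Em 600) read after 20 min at RT.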
Large screens that a line does not name were inactive.

Cn1cc(CCC(=O)N2CCC3(CC2)OCCO3)c2ccccc21	none
C=CCn1c(O)c(C(C)=NCc2cc(OC)cc(OC)c2)c(=O)[nH]c1=O	none
CCOC(=O)c1c(C)n(Cc2ccccc2)c2ccc(OCC(O)CN3C(=O)CNC3=O)cc12 (centres undefined)	none
CCCC(=O)c1c(O)[nH]c(=O)[nH]c1=O	none
Cc1cc(N2CCOCC2)nc2ccc(NC(=O)CCC(=O)N3CCC4(CC3)OCCO4)cc12	GBA activity 4.7
Cc1nn(-c2ccccc2)c2c1C(c1ccc3c(c1)OCO3)SCC(=O)N2 (centres undefined)	none
O=C(c1cc(-c2cccnc2)nc2ccc(Br)cc12)N1CCC2(CC1)OCCO2	none
CCC(C)NC(=O)c1c(N)n(Cc2ccc3c(c2)OCO3)c2nc3ccccc3nc12 (centres undefined)	GBA activity 15
Cc1ccc2cc3cc(C(=O)N4CCC5(CC4)OCCO5)oc3nc2c1	none
O=S(=O)(c1ccccc1)N1CN2CCN(C2)C1	GBA activity 14
CN=C(SCc1cc2c(cc1Cl)OCO2)c1c(O)n(C)c(=O)n(C)c1=O	none
CCC(C)NC(=O)c1c(N)n(CCCOC)c2nc3ccccc3nc12 (centres undefined)	none
COc1ccc(CCNC(=O)c2c(N)n(CCN3CCOCC3)c3nc4ccccc4nc23)cc1	none
CN(C)CCN=Cc1c(O)n(-c2cccc(C(F)(F)F)c2)c(=O)[nH]c1=O	none
O=C(COc1ccc(S(=O)(=O)N2CCCCC2)cc1)N1CCN(Cc2ccccc2)CC1	none
